Sampled rows, rich in hits. Any-hit rate of the full collection: about 5.6%.
Gal4-VP16 FLuc: inhibits Gal4-VP16 luciferase reporter, ROR gamma counter-screen; Drosophila S2 Gal4-VP16 UAS-luciferase, luminescence, 20 h; Potency, µM (top dose mostly 53.6 µM), for the others: at the highest dose activity, negative = inhibition, usual class: inhibitors; hit rate 3.5% among 310,000; AID 2546;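 note: Gal4-VP16 expression switched on by copper sulfate through the metallothionein promoter; potency is the fitted concentration of half-maximal effect; nearly all actives have a fitted effect of over 50% in size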
Six1-Eya2 blk: blocks human Six1 binding to Eya2 | hit rate 0.56% among 360,000 | AID 651725 | activity change, % (no concentration beside the values) | Q15475+O00167 | AlphaScreen GST-Six1/His-Eya2 binding, biochemical; hits give low values; in the data active = activity change below about -65%; inconclusive = mostly about -30% to -63%
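Compounds are tested against tagged Six1 and Eya2 proteins bridged by glutathione donor and nickel acceptor beads; after a one-hour incubation at 37 °C without light, AlphaScreen emission is recorded.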
CtBP-E1A inh: blocks the CtBP interaction with E1A | activity change, % (concentration not given with the values) | AlphaScreen GST-E1A/His-CtBP binding, 1536-well; hits give low values | AID 651724 | hit rate 0.49% among 340,000; in the data active = activity change below about -65%; inconclusive = mostly about -30% to -63%
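In 5 uL wells, 23 nL compound meets equimolar GST-E1A and His-CtBP (5X stock 125 nM each) for 2 h, 37 °C. Beads (5X, 50 ug/mL) then 1 h, 37 °C, dark.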
PKM2 activator: activators of human pyruvate kinase M2. P14618. purified PKM2, Kinase-Glo ATP luminescence, activation; response scale: 0% is enzyme alone, no compound. Potency, µM (titrated, usually from 57.5 µM), for inactives: at the top dose activation, actives largely listed as activators. hit rate 0.34% among 260,000. AID 1631; note: potency is the fitted concentration of half-maximal effect; nearly all actives have a fitted effect of over 55% in size
Target sequence (P14618 whole entry, looked up): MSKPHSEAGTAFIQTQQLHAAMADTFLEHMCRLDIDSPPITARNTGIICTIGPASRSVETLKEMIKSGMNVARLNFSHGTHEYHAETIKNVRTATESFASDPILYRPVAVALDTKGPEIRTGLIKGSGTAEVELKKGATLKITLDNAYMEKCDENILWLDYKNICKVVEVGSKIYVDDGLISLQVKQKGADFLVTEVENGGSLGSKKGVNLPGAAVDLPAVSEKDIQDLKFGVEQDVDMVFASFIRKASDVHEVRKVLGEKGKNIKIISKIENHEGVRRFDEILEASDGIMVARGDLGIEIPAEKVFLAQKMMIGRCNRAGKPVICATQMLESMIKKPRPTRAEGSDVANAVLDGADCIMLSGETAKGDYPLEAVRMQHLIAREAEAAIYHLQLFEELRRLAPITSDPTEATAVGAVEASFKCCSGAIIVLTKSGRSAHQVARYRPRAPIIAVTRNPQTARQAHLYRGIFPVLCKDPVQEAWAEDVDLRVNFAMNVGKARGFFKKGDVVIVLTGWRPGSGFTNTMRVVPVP
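Kinase-Glo luminescence reports ATP generated from ADP (0.1 mM) and PEP (0.5 mM) by purified hPK-M2 after 1 h at room temperature, pH 7.2 imidazole buffer; intermediate enzyme activity allows detecting inhibitors and activators.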
RORg inh: inhibitors of mouse ROR gamma transcriptional activity; P51450; Drosophila S2 Gal4-RORgamma UAS-luciferase reporter, 20 h; Potency, µM (top dose mostly 53.6 µM), inactives show at the top dose activity change, negative = inhibition, usual class: inhibitors; hit rate 5.4% among 310,000; AID 2551; note: potency is the fitted concentration of half-maximal effect; nearly all actives have a fitted effect of over 60% in size
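Luminescence from a UAS-regulated Photinus luciferase reporter in stably transfected Drosophila Schneider cells is measured; decreased signal marks ROR gamma inhibition. Fusion expression is induced by 700 uM copper sulfate for 20 hr.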
The depositor's hits bear a star; ? = inconclusive; · = no result given; [ ] = another dose, or the depositor's remark. Unless noted, calls come from the whole dose curve; as a rule, active = well fitted curve in the direction sought with a large enough effect; inconclusive = small, poorly fitted or top-dose-only effect, or another doubt; inactive = no such curve, though single readings can be large; an effect the other way counts as inactive or inconclusive. % is set by controls: 0 for no effect and ±100 for the full control effect.

SMILES | Gal4-VP16 FLuc | Six1-Eya2 blk | CtBP-E1A inh | PKM2 activator | RORg inh
O=C(NNC1=Nc2ccccc2SC1)c1ccc(Cl)cc1 | 5.6µM* | -3 | 7 | 0% | 1.1µM*
Cc1ccc2cc(CN(Cc3ccco3)C(=O)c3ccco3)c3nnnn3c2c1 | 1% | -23 | -5 | 16µM* | 5%
CC(C)=CCc1c(O)cc2oc3c(CC=C(C)C)c(O)c(O)c(CC=C(C)C)c3c(=O)c2c1O | ? | -8 | 1 | -7% | ?
O=[N+]([O-])c1ccc(O)c(/C=N/NC(=S)Nc2ccc(Cl)cc2Cl)c1 | 2.5µM* | -17 | -22 | -12% | 2.5µM*
CC1=NNC(=O)/C1=C\c1cn(-c2ccccc2)nc1-c1ccccc1 | 2%[10 µM] | -8 | · | ? | 1.1µM*
CN1CC(c2ccccn2)C2(SC(=S)N(Cc3ccccc3)C2=O)C12C(=O)Nc1ccccc12 (stereo not drawn) | ? | -76* | -76* | 0% | ?
CC1CN(C(=O)/C(C#N)=C2\N=C(NC(=O)c3ccc(F)cc3)c3ccccc32)CC(C)O1 (stereo not drawn) | -7% | 0 | -12 | 1% | 10%
Cc1ccc(S(=O)(=O)NCC2NCCc3ccccc32)cc1 (stereo not drawn) | 6% | -2 | 1 | -4% | 18µM*
O=C(O)/C=C/C(=O)N1N=C(c2ccco2)CC1c1ccco1 (stereo not drawn) | 2% | -4 | -13 | · | 13%
COc1ccc(C(=O)NCCSc2ccccn2)cc1 | ? | -26 | 2 | -4% | 13µM*
NC(=S)NN=C1CCCCCCCCCC1 | · | -10 | -1 | · | ·
CC(=O)C(C)n1c(CN(C)Cc2ccccc2)nc2c1c(=O)n(C)c(=O)n2C (stereo not drawn) | ? | 1 | 7 | -2% | -1%
CCn1cc(C(=O)O)c(=O)c2cnc(N3CCN(C(=S)NC(=O)c4ccc(F)c(F)c4)CC3)nc21 | ? | -7 | 3 | · | 2.5µM*
Cc1nn(-c2ccccc2)cc1/C=N/NC(N)=S | 4.5µM* | -16 | -6 | 4% | 2.5µM*
O=C(Nc1ccc(F)c(Cl)c1)c1ccc2sc([C@@H]3O[C@H](CO)[C@H](O)[C@H](O)[C@H]3O)nc2c1 | · | -2 | -6 | · | ·
C=CCNC(=O)c1ccc(Cl)cc1Cl | 9% | 0 | 4 | 0% | 7%
CC(=O)C1=CCC(c2ccc(C)o2)N(S(=O)(=O)c2ccc(C)cc2)C1 (stereo not drawn) | · | -12 | -7 | · | ·
COc1cc2[nH]c(=S)n(C3CCCC3)c(=O)c2cc1OC | 2.8µM* | -8 | -15 | -12% | 4.5µM*
CC1=NN(C(=O)Cn2ccc([N+](=O)[O-])n2)C(O)(C(F)(F)F)C1 (stereo not drawn) | ? | -3 | -15 | 3% | ?
O=C(Nc1ccc(-c2nc3ccccc3s2)cc1)C1=COCCO1 | 4.5µM* | -18 | -7 | -15% | 2µM*
C/C(CC(=O)NC1CCCC1)=N\NC(=O)C1CCCCC1 | -3% | -2 | 0 | 3% | 16µM*
CN(C)c1ccc(-n2cccc2/C=C/[N+](=O)[O-])cc1 | -6%[10 µM] | 1 | -21 | -1% | 11µM*
CC(=O)Nc1ccc(S(=O)(=O)NNC(=S)NCc2ccco2)cc1 | -28% | 25 | 12 | 0% | 11µM*
O=C(O)CN(CC(=O)O)c1ccccc1OCCOc1ccccc1N(CC(=O)O)CC(=O)O | 1% | · | · | · | -6%
Cn1cccc1-c1nc2ccccc2[nH]1 | -4% | -3 | 3 | -1% | -4%
COc1ccccc1NC(=O)COC(=O)C1CC2CCCC(C1)C2=O (stereo not drawn) | · | 1 | 0 | · | ·
O=C(O)c1ccc(S(=O)(=O)/N=C2\C=C(Nc3ccccc3F)C(=O)c3ccccc32)cc1 | ? | ? | -76* | -4% | ?
O=C(NNC(=S)NC1CCCCC1)c1ccccc1O | -12% | -13 | ? | 1% | 14µM*
Cc1ccccc1CSCCNC(=S)Nc1ccccc1 | 7.1µM* | -7 | -11 | -6% | 2.2µM*
Cc1cc(C)n(-c2nc(SCCN(C)C)c3c4c(sc3n2)CCCC4)n1 | 7.9µM* | -19 | -18 | 0% | 2.8µM*

Screening data: PubChem, National Center for Advancing Translational Sciences (NCATS)
